Experimental data taken from PubChem BioAssay AID1851 (National Center for Advancing Translational Sciences (NCATS), 2009).
Among all 16,000 compounds or so, about 5,800 (36%) were called active. Roughly 23% stayed inconclusive and do not appear here. Some of the results follow. A number with no mark means an inactive call. Calls come from the whole dose curve; as a rule, active = well fitted curve in the direction sought with a large enough effect; inconclusive = small, poorly fitted or top-dose-only effect, or effect the other way; inactive = no such curve, though single readings can be large or run the other way.

Molecular target: Cytochrome P450 2C19 (Homo sapiens) (UniProt P33261)
Sequence (P33261 whole entry, looked up): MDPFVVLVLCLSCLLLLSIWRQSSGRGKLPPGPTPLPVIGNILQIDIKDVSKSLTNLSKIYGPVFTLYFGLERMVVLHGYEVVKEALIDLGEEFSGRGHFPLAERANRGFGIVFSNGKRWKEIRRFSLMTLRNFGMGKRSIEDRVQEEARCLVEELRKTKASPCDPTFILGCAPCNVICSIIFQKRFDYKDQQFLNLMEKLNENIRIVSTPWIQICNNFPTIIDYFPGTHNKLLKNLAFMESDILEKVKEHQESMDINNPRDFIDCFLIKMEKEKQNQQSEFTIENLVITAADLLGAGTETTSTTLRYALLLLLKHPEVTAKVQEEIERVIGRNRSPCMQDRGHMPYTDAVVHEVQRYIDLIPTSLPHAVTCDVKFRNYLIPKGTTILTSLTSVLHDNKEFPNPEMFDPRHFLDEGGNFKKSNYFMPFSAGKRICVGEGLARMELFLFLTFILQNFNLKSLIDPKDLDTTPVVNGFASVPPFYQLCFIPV
Assay: Cytochrome panel assay with activity outcomes
Conditions: recombinant CYP, pro-luciferin dealkylation, luminescence, p450-cyp2c19; series mostly up to 57.1 µM; activity, negative = inhibition: at the top concentration
% is set by controls: 0 for no effect and ±100 for the full control effect.

SMILES	AC50	activity, negative = inhibition
COc1ccc(CC(=O)NCCN2CCCC2)cc1	–	-46.4%
Cc1ccccc1Cn1cnc2c(cnn2C(C)(C)C)c1=O	2 µM (active)	–
CC1(C)S[C@@H]2[C@H](C(=O)O)N=C(Cc3ccccc3)N2[C@H]1C(=O)O	–	28.2% [at 11.4 µM]
CN1CCC(=NNC(=O)CSCc2ccccc2)CC1	17.8 µM (active)	–
CC(NC(=O)CN1CCCC1)C12CC3CC(CC(C3)C1)C2 (stereo not given)	15.8 µM (active)	–
CC1CCCC(C)N1C(=O)c1ccccc1Nc1ccc(SC(F)F)cc1 (stereo not given)	1.12 µM (active)	–
NC(N)=NC(=O)c1nc(Cl)c(N)nc1N	–	-14.1%
O=C1Nc2ccc([N+](=O)[O-])cc2C1(O)N1CCCCCC1 (stereo not given)	10 µM (active)	–
O=C(CCCCC(=O)Nc1c(I)cc(I)c(C(=O)O)c1I)Nc1c(I)cc(I)c(C(=O)O)c1I	–	2.67% [at 25.6 µM]
COc1ccc(OC)c(S(=O)(=O)N2CCC(C(=O)NCCc3ccccc3)CC2)c1	–	-28.3%
CC(=O)NCCNc1ccnc(-c2ccccc2C(F)(F)F)n1	inactive	–
COc1ccc(-c2nc3cnc(Nc4cccc(OC)c4)nc3n(Cc3cccs3)c2=O)cc1	–	28.8%
COc1ccccc1CNc1ncncc1-c1ccccc1C	3.98 µM (active)	–
CCOC(=O)CC(NC(=O)c1ccc(C)cc1)c1ccc(C)cc1 (stereo not given)	14.1 µM (active)	–
CC(=O)c1c(C)nc(-c2ccccc2)n1O	–	-17.7%
COc1ccc(CNc2nc(-c3ccc(C(=O)N(C)C)cc3)nc3ccccc23)c(OC)c1	15.8 µM (active)	–
O=C(NCC(c1cccs1)N1CCOCC1)c1ccco1 (stereo not given)	8.91 µM (active)	–
Cc1nn(Cc2ccc(Cl)cc2)c(C)c1NC(=O)CSc1nc2c(c(C(F)(F)F)n1)CCc1ccccc1-2	2.82 µM (active)	–
COC(=O)c1sccc1-c1ccc(C(=O)Nc2cccnc2)o1	3.16 µM (active)	–
CCOC(=O)c1cc2c(ccn2C)n1CC(=O)N1CCCC(C)C1 (stereo not given)	8.91 µM (active)	–
Fc1cc(Br)ccc1NC(=S)NCCc1ccccc1	1.58 µM (active)	–
O=c1c(-c2cccc(F)c2)nc2cncnc2n1C1CC1	–	-28.1%
CCCCN1C(=O)NC(NC(=O)c2ccco2)(C(F)(F)F)C1=O (stereo not given)	8.91 µM (active)	–
Cc1ccc(C2=Nc3ccccc3S[C@@H](c3cccc([N+](=O)[O-])c3)C2)cc1	3.98 µM (active)	–
CCOc1cc(C)ccc1OCc1nnc(SCC(=O)c2cccc([N+](=O)[O-])c2)n1C	14.1 µM (active)	–

SMILES	AC50	activity, negative = inhibition
O=C(c1cccc(F)c1)N1CCC[C@@]2(CCN(C(c3ccccc3)c3ccccc3)C2)C1	–	10.6%
COc1cccc2cc3c(=O)oc4ccccc4c3nc12	3.98 µM (active)	–
C#CCn1c(=O)c2c(ncn2C)n(C)c1=O	–	-7.88%
CC(=O)NC1(c2ccc(F)cc2)CCN(C(=O)Nc2ccc(F)cc2F)CC1	7.08 µM (active)	–
Cn1c(CC(=O)Nc2ccc(Cl)c(Cl)c2)nnc1SCC(=O)N1CCN(c2ccccc2)CC1	14.1 µM (active)	–
CCOC(=O)c1ccccc1N/C=C1\CCCCC1=O	22.4 µM (active)	–
Cc1nn(Cc2ccc([N+](=O)[O-])cc2)c(=O)n1-c1cccc(F)c1	11.2 µM (active)	–
COc1ccccc1CN(Cc1cc2cc3c(cc2[nH]c1=O)OCCO3)Cc1nnnn1Cc1ccco1	7.08 µM (active)	–
Cc1c(-c2ccc(O)cc2)nn(-c2ccc(O)cc2)c1-c1ccc(OCCN2CCCCC2)cc1	–	25%
CCCCCCCCC(=O)N/N=C/c1ccccn1	5.01 µM (active)	–
COc1ccc(N2C(=O)CC(S/C(N)=N/N=C(\C)c3cccs3)C2=O)cc1 (stereo not given)	7.08 µM (active)	–
CC[C@H]1C2=C3C(CC[C@H]4C(OCc5ccc(F)cc5C(F)(F)F)OC[C@](C)([C@@H]34)N(C(=O)OC(C)(C)C)C2)C(COC)C1COC (stereo not given in full)	–	8.33%
CCc1cc(C(=O)OC)c(NC(=O)CCCC(=O)O)s1	inactive	–
CCOc1cc(C#N)c(NC(=O)c2cccnc2)cc1OCC	–	-11.4%
C#CCSc1nc(Cc2ccc(Cl)cc2)nc2ccccc12	0.501 µM (active)	–
C[C@H]1[C@H](C)OC(=O)C[C@H](O)C[C@H](O)C[C@H](O)CC[C@H](O)[C@H](O)CC(=O)C[C@H](O)[C@H](C(=O)O)[C@H](O)C[C@H](O[C@@H]2O[C@@H](C)[C@H](O)[C@@H](N)[C@@H]2O)C=CC=CC=CC=CCCC=CC=C[C@@](C)(O)[C@H]1O	–	33.3% [at 11.4 µM]
Cc1nn(CC(=O)NCc2ccccc2Cl)c(C)c1[N+](=O)[O-]	15.8 µM (active)	–
COc1ccc(CNC(=O)c2csc(Cc3ccc(Cl)cc3)n2)cc1	2.51 µM (active)	–
COc1ccccc1CNS(=O)(=O)c1ccc2[nH]cc(C(=O)O)c(=O)c2c1	–	-6.93%
O=C1C2CCC(C(O)C2)N1Cc1ccccc1 (stereo not given)	15.8 µM (active)	–
Clc1ccc(-n2nnnc2CN2CCOCC2)cc1	11.2 µM (active)	–
COCCCNC(=O)/C=C/c1ccc(Cl)cc1	–	-22.8%
Cn1cccc1C(=O)N1CCC2(CCCN(c3cccc(-c4ccccc4)c3)C2)CC1	10 µM (active)	–
CCOC(=O)C(C)CC(C)C(=O)N1CCOCCN(C(=O)C(C)CC(C)C(=O)OCC)CCOCC1 (stereo not given)	10 µM (active)	–
CC(C)NC(=O)N1CCCC2(CCN(C(=O)c3ccco3)CC2)C1	–	-17.9%

SMILES	AC50	activity, negative = inhibition
O=C1C(Cc2ccccc2)C(c2ccccc2)N1c1ccccc1 (stereo not given)	1.26 µM (active)	–
Cc1cc2ccccc2c[n+]1CC(O)C[n+]1cc2ccccc2cc1C	–	3.92% [at 11.4 µM]
COc1ccc(O[C@H]2C=C[C@@H](c3ccccc3)O[C@H]2COC(=O)CC/C(C)=N\O[C@@H](C)CN2CCCCc3nc(C)c(C)cc32)cc1	5.01 µM (active)	–
Oc1c(Cl)cc(CN(Cc2cc(Cl)c(O)c(Cl)c2)C2CCCCC2)cc1Cl	–	-4.32% [at 11.4 µM]
CC1CN(C(=O)CN2C(=O)NC3(CCCCCC3)C2=O)CC(C)O1 (stereo not given)	–	-25.4%
Cc1cc(C)c2c(-n3cccc3)n[nH]c2n1	5.01 µM (active)	–
COc1cc([C@H](O)CO)ccc1O	–	9.63%
Cc1c(NC(=O)C(Sc2ccccc2)c2ccccc2)cccc1[N+](=O)[O-] (stereo not given)	0.891 µM (active)	–
CN(C)S(=O)(=O)c1ccc(C(=O)Nc2ccc(CN3CCCC3)cc2)cc1	–	-17.7%
O=C(Nc1ccccc1)N1CCSc2cc(Cl)ccc21	0.794 µM (active)	–
CN[C@@H]1NC(=O)c2ccccc2N1Cc1ccc(F)cc1	–	-2.68% [at 11.4 µM]
Cc1cc2cccc(C)c2nc1SCC(=O)N(C)c1nc(-c2ccccc2)cs1	–	-27.1%
OC(CNCc1ccc(F)cc1)(c1ccc(F)cc1)c1ccc(F)cc1	7.94 µM (active)	–
C=CCC(NCc1ccco1)c1ccc(OC)cc1 (stereo not given)	5.01 µM (active)	–
COc1ccccc1CN1CC[C@@]2(CCCN(C(=O)c3cccn3C)C2)C1	–	6.39%
O=C(Cn1c(C(F)(F)F)nc2ccccc21)c1ccccc1	3.98 µM (active)	–
CCc1ccc(N/C(SCc2ccccc2C)=C(/C#N)C(=O)NCc2ccco2)cc1	2.82 µM (active)	–
O=C(O)c1cc2cc(OCc3ccccc3)ccc2[nH]1	–	-19.8%
CCOC(=O)c1c(C)oc2c1cc(O)c1ccccc12	3.55 µM (active)	–
Cn1c(Cc2cccc3ccccc23)nnc1SCC(=O)N1CCN(c2ccccc2)CC1	25.1 µM (active)	–
Cn1ncc2c(Nc3cccc(C(=O)O)c3)ncnc21	–	-25.1%
Cc1ccc(OCC(=O)N/N=C\c2c(C)n(C)c3ccccc23)c([N+](=O)[O-])c1	8.91 µM (active)	–
COc1ccc(CNC(=O)/C=C/c2ccc(OCCCF)cc2)cc1	–	-15.5%
c1cncc(CNCc2cccnc2)c1	–	5.45% [at 11.4 µM]
N#Cc1cccc(-c2nc(Nc3ccncc3)c3ccccc3n2)c1	–	-18.2%

SMILES	AC50	activity, negative = inhibition
CC(C)NC(=O)N1CCC2(CC1)CCN(C(=O)c1ccco1)CC2	–	18%
CO[C@@H]1/C=C\CC(=O)N[C@@H](C)C(=O)OC[C@@H](OC)[C@H](C)/C=C\CC(=O)OC[C@H]1C	–	-30.6% [at 11.4 µM]
O[C@H](COc1ccccc1)CN1CCCCC1	–	3.88% [at 11.4 µM]
COc1ccccc1CNC(=O)c1cc2c(C)nn(Cc3ccc(F)cc3)c2s1	11.2 µM (active)	–
COc1ccc(C(=O)N2CCC3(CCN(Cc4cc(C(F)(F)F)cc(C(F)(F)F)c4)CC3)CC2)cc1	–	-12.6%
Cc1ccc(Nc2c([N+](=O)[O-])ccc3c2=NC2(CCCCC2)N=3)cc1	2.82 µM (active)	–
Cc1c(NC(=O)C2CCN(S(=O)(=O)c3ccc(Cl)cc3)CC2)c(=O)n(-c2ccccc2)n1C	–	-16.8%
CCCCCCC(C)n1cc(C(C)=O)c(=O)[nH]c1=O (stereo not given)	15.8 µM (active)	–
COc1ccccc1CN1CCC2(CC1)CCN(C(C)=O)CC2	–	9.85%
CC(C)Cn1c(=O)n(C)c(=O)c2[nH]cnc21	–	33%
Cc1ccccc1C(=O)N1CCc2ccccc2C1	1.41 µM (active)	–
O=C(O)COc1c(Cl)cc(Cl)c2cccnc12	–	26% [at 11.4 µM]
Cc1[nH]c2ccccc2c1-c1cc(-c2cc(-c3c(C)[nH]c4ccccc34)on2)no1	–	0.833% [at 11.4 µM]
N#CC(=C1CCCC1)c1nc(-c2ccccc2)cs1	1.41 µM (active)	–
O=C1C[C@H](c2ccccc2)[C@@H](c2ccc(Br)cc2)O1	0.398 µM (active)	–
O=C(N/N=C/c1ccc(F)cc1)c1ccc(Br)cc1	–	-28.4%
CC(C)(C)c1ccc(C(=O)c2c[nH]c(C(=O)NCCCn3ccnc3)c2)cc1	0.1 µM (active)	–
COc1ccc(/C=N/NC(=O)c2cc(-c3ccc(C)cc3C)nc3ccccc23)cc1COC(C)=O	–	-34.6%
Fc1cccc(/C=N\N=C/c2cccc(F)c2)c1	–	-17.4%
O=C(COc1ccccc1)Nc1cc(C(F)(F)F)ccc1N1CCCC1	5.01 µM (active)	–
O=C(O)[C@H]1CCCNC1	–	-20.1%
COC(=O)c1cc(OC)c(OC)cc1NC(=S)N1CCN(C)CC1	–	-13.3%
O=C(c1ccco1)N1CCC2(CC1)CN(c1ccccn1)C2	–	-14.5%
CCCNC(=O)OC[C@@H]1O[C@H](CCON=C(C)C)C=C[C@@H]1Oc1ccc(OC)cc1	–	-39.5% [at 11.4 µM]
O=C(c1cccc(F)c1)N1CCC2(CC1)CCN(C(c1ccccc1)c1ccccc1)CC2	–	-40.6%
